Shown are actives, neighbours in structure and some others; about 10% of the full set was active somewhere.
LMNA splice mod: qHTS Assay for Modulators of Lamin A Splicing; hit rate 0.01% among 200,000; Potency, µM (titrated, usually from 46.1 µM), without a hit: top-dose ratio change, negative = inhibition, usual class: inhibitors; AID 1487, 2009; HeLa LMNA splicing GFP/RFP minigene ratio, 48 h; active = well fitted inhibition curve with a large enough effect in the signal ratio, with a control signal flat, not every such curve was filed as active; inconclusive = small, poorly fitted or top-dose-only effect, or effect the other way, or a change in a side signal; the % refers to the signal ratio; also: potency is read from the fitted curve at half-maximal effect
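S3 HeLa cells stably expressing lamin A-EGFP splicing minigene plus DsRed2, 600 cells/well, 48 h compound exposure at 37C. Laser-scanning cytometry; analysed as GFP (500-530 nm)/RFP (575-640 nm) total intensity ratio; 0.5% DMSO vehicle.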
HPGD block: qHTS Assay for Inhibitors of HPGD (15-Hydroxyprostaglandin Dehydrogenase); 15-hydroxyprostaglandin dehydrogenase [NAD(+)] (Homo sapiens), P15428; purified HPGD, NADH fluorescence kinetic, PGE2 substrate; Potency, µM, for inactives: at the highest dose activity change, negative = inhibition, usual class: inhibitors; hit rate 4.3% among 150,000; AID 894, 2007; also: potency is read from the fitted curve at half-maximal effect
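NADH formation kinetics: reaction with 30 uM PGE2 and 1 mM NAD+ (final), 20 nM enzyme, Tris-HCl pH 8 with Tween 20, after 15 min compound preincubation at room temperature. Fluorescence change, last versus first of five reads.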
ALDH1A1 inh: qHTS Assay for Inhibitors of Aldehyde Dehydrogenase 1 (ALDH1A1); Purified ALDH1A1, NADH fluorescence, propionaldehyde substrate; AID 1030, 2008; Potency, µM (highest dose often 75.3 µM), for inactives: top-dose activity, negative = inhibition, usual class: inhibitors; Aldehyde dehydrogenase 1A1 (Homo sapiens), P00352; hit rate 7.3% among 220,000;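 also: potency is read from the fitted curve at half-maximal effect; plate controls were no enzyme wells and a reference inhibitor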
Target sequence (P00352 whole entry, looked up): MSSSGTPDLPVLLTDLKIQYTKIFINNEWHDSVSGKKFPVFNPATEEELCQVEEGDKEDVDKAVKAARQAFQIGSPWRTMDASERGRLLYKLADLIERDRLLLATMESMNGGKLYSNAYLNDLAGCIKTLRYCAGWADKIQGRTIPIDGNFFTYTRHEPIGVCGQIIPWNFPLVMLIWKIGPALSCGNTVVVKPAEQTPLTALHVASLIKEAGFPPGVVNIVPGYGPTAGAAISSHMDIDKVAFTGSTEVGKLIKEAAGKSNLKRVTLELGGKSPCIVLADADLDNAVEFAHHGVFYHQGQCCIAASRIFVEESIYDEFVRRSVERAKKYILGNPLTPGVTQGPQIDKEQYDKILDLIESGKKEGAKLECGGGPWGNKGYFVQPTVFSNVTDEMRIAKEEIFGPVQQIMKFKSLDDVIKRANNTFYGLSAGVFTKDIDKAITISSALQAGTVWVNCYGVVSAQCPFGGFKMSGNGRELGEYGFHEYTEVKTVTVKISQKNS
KinaseGlo FLuc: Counterscreen for Luciferase (Kinase-Glo TM) Inhibition; Potency, µM (series often up to 38.3 µM), inactives show at the top dose activity change, negative = inhibition, usual class: inhibitors; Kinase-Glo luciferase, ATP luminescence, 8 min; hit rate 0.28% among 200,000; Luciferin 4-monooxygenase (Photuris pensylvanica), Q27757; AID 1379, 2008; active = well fitted inhibition curve with a large enough effect; inconclusive = small, poorly fitted or top-dose-only effect; also: potency is read from the fitted curve at half-maximal effect; nearly all actives have a fitted effect of over 60% in size
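Substrate mix (final 50 mM imidazole pH 7.2, 50 mM KCl, 7 mM MgCl2, 10 uM ATP, 0.01% Tween 20, 0.05% BSA) plus pin-tool compound, then Kinase-Glo detection mix; 8 min ambient, luminescence read.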
PNC inhibitor: High Content Assay for Compounds that inhibit the Assembly of the Perinucleolar Compartment | activity change (PNC), negative = inhibition, % at 10 µM | PC3M PTB-GFP, PNC prevalence imaging, 16 h; active compounds read low | hit rate 3.1% among 140,000;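 active = readout at or below -70, meaning at least 70% loss of cells showing the perinucleolar compartment, a nuclear body marking cancer cells; inconclusive = readout between -30 and a set limit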;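 also: plate controls were DMSO wells for no effect and camptothecin positive control wells for full effect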
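Read-out is percentage of cells bearing a perinucleolar compartment, from automated 20x imaging of fixed, Hoechst-stained PC3M PTB-GFP cells. Cells were seeded 4 h, then exposed 16 h to compound (23 nl of library stock) in duplicate plates.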
IMPase cell inh: qHTS Assay for Identifying the Cell-Membrane Permeable IMPase Inhibitors. Inositol monophosphatase 1 (Rattus norvegicus), P97697. CHO-M1 cells, IP1 accumulation, HTRF TR-FRET ratio. inhibition (IP1 accumulation), % at 46.1 µM. 120,000 tested, under 10 active. AID 901, 2007; active = well fitted curve in the direction sought with a large enough effect in the signal ratio, not every such curve was filed as active; inconclusive = small, poorly fitted or top-dose-only effect, or a change in a side signal; inactive = no such curve, though single readings can be large or run the other way; the % refers to the signal ratio;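 also: cells stimulated with carbachol in lithium chloride buffer; plate controls were DMSO basal wells for no effect and reference inhibitor wells for full effect; higher means more IMPase inhibition seen as more IP1 and lower FRET ratio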
Target sequence (P97697 whole entry, looked up): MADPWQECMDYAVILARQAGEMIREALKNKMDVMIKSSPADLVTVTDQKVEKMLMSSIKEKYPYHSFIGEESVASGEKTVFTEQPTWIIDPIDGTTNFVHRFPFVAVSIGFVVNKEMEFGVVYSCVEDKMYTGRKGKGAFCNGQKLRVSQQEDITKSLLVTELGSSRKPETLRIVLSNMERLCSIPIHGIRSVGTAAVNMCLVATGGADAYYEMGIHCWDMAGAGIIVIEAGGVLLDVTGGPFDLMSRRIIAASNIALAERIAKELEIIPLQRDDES
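Elevated IP1 in lysates lowers TR-FRET signal (665/620 ratio and 620 channel reported). Cells were CHO-M1, given carbachol (50 uM as added) plus 50mM LiCl, pH 7.4, 30 min, 37C; compounds titrated up to 46 uM; AC50 by Hill equation.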
The depositor's hits bear a star; ? = inconclusive; . = no result shown; ! = not active in a repeat; [ ] = dose if it differs, or a comment. Unless noted, calls follow the shape of the dose curve; as a rule, active = well fitted inhibition curve with a large enough effect (not every such curve was filed as active); inconclusive = small, poorly fitted or top-dose-only effect, or another doubt; inactive = no such curve, though single readings can be large or run the other way. Unless noted, % is scaled to controls: 0 for no effect and ±100 for the full control effect.

SMILES	LMNA splice mod	HPGD block	ALDH1A1 inh	KinaseGlo FLuc	PNC inhibitor	IMPase cell inh
CCN(CC)c1ncnc2c1ncn2[C@@H]1O[C@@H](COP(=O)(O)OP(=O)(O)C(Br)(Br)P(=O)(O)O)[C@H](O)[C@H]1O	.	-18%	-6%	-1%	.	-4
Cc1cc(OCc2nn[nH]n2)c2c3c(c(=O)oc2c1)CCCC3	1%	.	?	.	-18	1
COCc1cc(C)c(C#N)c(=S)[nH]1	-1%	?	?	-2%	9	-4
CCCCn1c(O)c(C(CC)=Nc2cccc(C(=O)O)c2)c(=O)[nH]c1=O	-14%	?	?	0%	-90*	7
CC(=O)Nc1ccccc1OC(=O)N(C)C	-4%	-10%	-2%	1%	-5	15
COC(=O)C(O)C(O)(CCC(C)C)C(=O)OC1C(OC)=CC23CCCN2CCc2cc4c(cc2C13)OCO4 (stereo not drawn)	.	0%	8%	0%[39.9 µM]	.	.
NC[C@H](O)c1cc(O)c(O)cc1F	.	.	.	.	.	2
COP(=O)(OC)O/C(=C\Cl)c1cc(Cl)c(Cl)cc1Cl	.	-9%	?	.	.	.
C=CCc1c(C)[nH]c(=S)c(C#N)c1C	8%	4µM*	4.5µM*	5%	28	-7
O=c1[nH]c(=S)n(C2CC2)c(O)c1/C=N/Nc1cccc2ccccc12	-10%	.	2.5µM*	.	16	-6
C=CCN1C(=O)C2(C(C(=O)OCC)=C(N)Oc3ccccc32)C2=C1CCCC2=O (stereo not drawn)	-12%	-6%	4µM*	1%	?	9
Cc1cc(C=C2C(=O)N(C)C(=S)N(C)C2=O)c(C)n1-c1cccnc1	7%	10µM*	11µM*	-4%	10	.
CCOc1cc2[nH]c(=S)n(CCCC(=O)N3CCC4(CC3)OCCO4)c(=O)c2cc1OCC	-20%	-21%	?	1%	-27	-1
COc1c2ccoc2cc2oc(=O)ccc12	.	-1%	20µM*	0%	.	-4
O=C(C[N+]12CCC(CC1)C(CO)C2)c1ccc([N+](=O)[O-])cc1 (stereo not drawn)	?	.	-11%	10%	.	.
CC(C)=CCCC1(C)C=Cc2c(O)c3c(c(CC=C(C)C)c2O1)OC12C(CC4CC1C(C)(C)OC2(C/C=C(/C)C(=O)O)C4O)C3=O (stereo not drawn)	.	-20%	?	-8%	.	.
C=C(C)CN1C(=O)C(O)(CC(=O)c2ccc3c(c2)OCCO3)c2ccccc21 (stereo not drawn)	3%	-5%	11µM*	3%	20	2
COc1cccc(CN2CCCCC2c2cccnc2)c1 (stereo not drawn)	?	-16%	32µM*	-3%	-83*	3
COc1ccc(C2C(C(=O)N3CCC4(CC3)OCCO4)c3cc(OC)c(OC)cc3C(=O)N2C)cc1 (stereo not drawn)	-6%	-16%	14µM*	0%	-19	9
O=Cc1cn(Cc2ccc(F)cc2)c2ccccc12	17%[46 µM]	.	0.13µM*	-4%	.	.
CC1=CCCC2C1(C)CCC(C)C2(C)CC/C(C)=C/C[n+]1cn(C)c2c(N)ncnc21 (stereo not drawn)	.	-7%	18µM*	-5%	.	.
O=C(O)C(Cl)Br (stereo not drawn)	.	-9%	?	.	.	.
CC1=NN(c2ccccc2)C(=O)C1/C=C1\C(=O)NC(=O)N(c2ccc(C)c(C)c2)C1=O (stereo not drawn)	3%	-21%	-16%	-7%	53	-3
S=c1[nH]nc(C2CC2)n1Cc1ccccc1	-11%[46 µM]	.	14µM*	-1%	.	.
CC1(C)CC(=O)C2=C(C1)OC(N)=C([N+](=O)[O-])C2c1ccc(C#N)s1 (stereo not drawn)	.	.	20µM*	-3%	.	.
SMILES	LMNA splice mod	HPGD block	ALDH1A1 inh	KinaseGlo FLuc	PNC inhibitor	IMPase cell inh
COc1ccc(C(C)=O)cc1CC(C(=O)c1ccc(F)cc1)N(C)C (stereo not drawn)	-7%	-19%	4%	3%	-93*	-4
COc1ccc2c3c1OC1C[C@@H](O)C=C[C@@]31CCN(C)C2 (stereo partly drawn)	?	2%	-3%	1%	.	-2
C[C@]1(C(=O)O)CCC[C@]2(C)c3cc(O)ccc3CC[C@@H]12	.	-13%	2%	1%	.	-3
CCCCC(=O)N/N=C/c1c(O)n(C2CC2)c(=S)[nH]c1=O	-12%	-5%	-11%	-3%	-7	.
N#CC(C#N)=NNc1cccc(Cl)c1	.	-24%	7%	2%	.	.
Cc1csc(NC(=O)C2CCCN(S(=O)(=O)c3ccc4c(c3)oc(=O)n4C)C2)n1 (stereo not drawn)	?	8.9µM*	-15%	1%	-10	10
C=CCN1C(=O)/C(=C/c2cc(C)n(-c3ccccn3)c2C)C(=O)NC1=S	4%	13µM*	?	2%	-17	.
CCC(=NCCO)c1c(O)n(C2CCCCC2)c(=O)[nH]c1=O	0%	-3%	6%	0%	14	-6
COC[C@H]1OC(=O)c2coc3c2[C@@]1(C)C1=C(C3=O)[C@H]2CCC(=O)[C@@]2(C)C[C@H]1OC(C)=O	.	32µM*	28µM*	-16%	.	34
S=P(C1CCCCC1)(C1CCCCC1)[C@H](c1cccnc1)N1CCCC1	.	2%	-16%[13.5 µM]	-3%[7.66 µM]	.	.
CC(=O)[C@@]1(O)CC[C@H]2C3CCC4=CC(=O)CC[C@]4(C)C3CC[C@@]21C (stereo partly drawn)	?	-13%	3%	-1%	.	.
CC(O)C(C)OC(=O)[C@@H]1C[C@@H]2c3cccc4c3c(cn4C(C)C)C[C@H]2N(C)C1 (stereo partly drawn)	-22%	-16%	1.8µM*!	-3%	.	.
Cc1c(C=O)c2ccccc2n1Cc1ccc(F)cc1	?	.	1%	0%	.	.
CCOC(=O)C1=CC(OC(CC)CC)C(NC(C)=O)C(N)C1 (stereo not drawn)	?	-10%	7%	-1%	.	.
O=Cc1cn(Cc2ccccc2[N+](=O)[O-])c2ccccc12	?	-12%	1.3µM*	-2%	-1	.
O=P(O)(OP(=O)(O)c1ccccc1)c1ccccc1 (tested in a mixture with another compound)	.	-9%	0%[13.5 µM]	-4%[7.66 µM]	.	.
CC1=NN(c2ccccc2)C(=O)/C1=C/c1c(O)[nH]c(=S)[nH]c1=O	1%	20µM*	?	0%	31	7
COc1ccc(C(=O)Nc2sc3c(c2C(=O)O)CC(C)(C)OC3)cc1	?	?	20µM*	-1%	21	.
ClC=CCl	.	-12%	-3%	.	.	.
CCC(=NCc1ccco1)c1c(O)[nH]c(=O)[nH]c1=O	8%	-1%	4%	-5%	36	-1
CCC(=Nc1ccc(OC)cc1OC)c1c(O)[nH]c(=O)[nH]c1=O	-2%	25µM*	-4%	13%	-96*	3
Cc1cc(SCc2sc(-c3ccc(C(F)(F)F)c(F)c3)nc2C)ccc1OCC(=O)O	.	10µM*	?	-4%	.	.

Source: PubChem BioAssay
